Measurements as given in PubChem BioAssay (NCATS).
Inconclusive results are not listed. The source made the active and inactive calls. Calls come from the whole dose curve; as a rule, active = well fitted curve in the direction sought with a large enough effect; inconclusive = small, poorly fitted or top-dose-only effect, or another doubt; inactive = no such curve, though single readings can be large; an effect the other way counts as inactive or inconclusive.

How the values were obtained:
[1] = qHTS of pediatric cancer cell lines to identify multiple opportunities for drug repurposing: Primary screen for Saos-2 cells (AID 1347097); note: nearly all actives have a fitted effect of over 40% in size; note: potency is the fitted concentration of half-maximal effect; for activity change, negative = cytotoxic: % is set by controls: 0 for no effect and ±100 for the full control effect
Method in brief: (§1)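 ATP-based luminescence (CellTiter-Glo) quantifies viability after a 48-hour exposure. Compounds are dosed across 8 or 11 final concentrations; DMSO and 2.3 µM bortezomib serve as controls.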

[2] = qHTS of pediatric cancer cell lines to identify multiple opportunities for drug repurposing: Primary screen for SK-N-SH cells (AID 1347098); note: nearly all actives have a fitted effect of over 65% in size; note: potency is the fitted concentration of half-maximal effect;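 for activity change, negative = cytotoxic: DMSO served as neutral control and bortezomib at 2.3 µM as positive control; % is set by controls: 0 for no effect and ±100 for the full control effect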
Method in brief: (§2)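 Cells (500-1,000/well) rested 5 h, then received compounds for 48 h; metabolically active cells were measured by CellTiter-Glo luminescence. Final concentrations spanned up to 46 µM (MIPE, 11-point) or 0.59 nM-46 µM (NPC, 8-point) in primary screens, 11-point in follow-ups.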

[3] = qHTS of pediatric cancer cell lines to identify multiple opportunities for drug repurposing: Primary screen for NB1643 cells (AID 1347099); note: nearly all actives have a fitted effect of over 50% in size; note: potency is the fitted concentration of half-maximal effect;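 for activity change, negative = cytotoxic: plate controls were DMSO neutral control for no effect and bortezomib positive control for full effect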
Method in brief: as §1

[4] = qHTS of pediatric cancer cell lines to identify multiple opportunities for drug repurposing: Primary screen for LAN-5 cells (AID 1347100); note: potency is the fitted concentration of half-maximal effect;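 for activity change, negative = cytotoxic: plate controls were DMSO neutral control for no effect and bortezomib positive control for full effect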
Method in brief: (§3)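 Viability after 48 h compound treatment at 37C, 500-1,000 cells/well, read as ATP luminescence with CellTiter-Glo. Primary screens used 11-point (MIPE, 0.78 nM-46 µM) or 8-point (NPC, 0.59 nM-46 µM) final concentrations; follow-up screens used 11-point dilutions.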

[5] = qHTS of pediatric cancer cell lines to identify multiple opportunities for drug repurposing: Primary screen for BT-12 cells (AID 1347101); note: nearly all actives have a fitted effect of over 25% in size; note: potency is the fitted concentration of half-maximal effect;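 for activity change, negative = cytotoxic: plate controls were DMSO for no effect and bortezomib positive control for full effect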
Method in brief: as §2

[6] = qHTS of pediatric cancer cell lines to identify multiple opportunities for drug repurposing: Primary screen for Rh18 cells (AID 1347102); note: nearly all actives have a fitted effect of over 65% in size; note: potency is the fitted concentration of half-maximal effect; for activity change, negative = cytotoxic: % is set by controls: 0 for no effect and ±100 for the full control effect
Method in brief: as §3

[7] = qHTS of pediatric cancer cell lines to identify multiple opportunities for drug repurposing: Primary screen for OHS-50 cells (AID 1347103); note: nearly all actives have a fitted effect of over 40% in size; note: potency is the fitted concentration of half-maximal effect;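 for activity change, negative = cytotoxic: plate controls were DMSO neutral control for no effect and bortezomib positive control for full effect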
Method in brief: as §2

[8] = qHTS of pediatric cancer cell lines to identify multiple opportunities for drug repurposing: Primary screen for RD cells (AID 1347104); note: nearly all actives have a fitted effect of over 55% in size; note: potency is the fitted concentration of half-maximal effect;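 for activity change, negative = cytotoxic: plate controls were DMSO for no effect and bortezomib for full effect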
Method in brief: as §1

[9] = qHTS of pediatric cancer cell lines to identify multiple opportunities for drug repurposing: Primary screen for MG 63 (6-TG R) cells (AID 1347105); note: nearly all actives have a fitted effect of over 50% in size; note: potency is the fitted concentration of half-maximal effect; for activity change, negative = cytotoxic: % is set by controls: 0 for no effect and ±100 for the full control effect
Method in brief: as §1

[10] = qHTS of pediatric cancer cell lines to identify multiple opportunities for drug repurposing: Primary screen for control Hh wild type fibroblast cells (AID 1347106);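 note: series mostly up to about 46 µM; % is set by controls: 0 for no effect and ±100 for the full control effect; a drop in luminescence marks cytotoxicity and a rise apparent proliferation; nearly all actives have a fitted effect of over 55% in size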
Method in brief: as §3

[11] = qHTS of pediatric cancer cell lines to identify multiple opportunities for drug repurposing: Primary screen for Rh30 cells (AID 1347107); note: series mostly up to about 46 µM; % is set by controls: 0 for no effect and ±100 for the full control effect; nearly all actives have a fitted effect of over 75% in size
Method in brief: as §3

[12] = qHTS of pediatric cancer cell lines to identify multiple opportunities for drug repurposing: Primary screen for Rh41 cells (AID 1347108); note: nearly all actives have a fitted effect of over 70% in size; note: potency is the fitted concentration of half-maximal effect;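 for activity change, negative = cytotoxic: series mostly up to about 46 µM; luminescence drop marks cytotoxic hits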
Method in brief: as §1

[13] = qHTS of pediatric cancer cell lines to identify multiple opportunities for drug repurposing: Confirmatory screen for NB1643 cells (AID 1347109); note: potency is the fitted concentration of half-maximal effect; nearly all actives have a fitted effect of over 45% in size
Method in brief: as §3

[14] = qHTS of pediatric cancer cell lines to identify multiple opportunities for drug repurposing: Confirmatory screen for A673 cells (AID 1347110); settings: A673 Ewing sarcoma cell viability; note: potency is the fitted concentration of half-maximal effect; nearly all actives have a fitted effect of over 65% in size
Method in brief: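 Cells plated at 500-1,000/well were treated five hours later with multi-point dilutions up to 46 µM final. After two days, CellTiter-Glo was added and luminescence read.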

[15] = qHTS of pediatric cancer cell lines to identify multiple opportunities for drug repurposing: Confirmatory screen for SK-N-MC cells (AID 1347111); settings: SK-N-MC cell viability;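 note: potency is the fitted concentration of half-maximal effect; cells exposed to compound for 48 h before the readout; nearly all actives have a fitted effect of over 70% in size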
Method in brief: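 SK-N-MC cells at 500-1,000 cells/well in growth media were pre-incubated 5 h, then exposed to compounds at 11-point dilutions for 48 h at 37 degrees C, 5% CO2. Viability was read as CellTiter-Glo luminescence.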

[16] = qHTS of pediatric cancer cell lines to identify multiple opportunities for drug repurposing: Confirmatory screen for DAOY cells (AID 1347114); note: nearly all actives have a fitted effect of over 65% in size; note: potency is the fitted concentration of half-maximal effect
Method in brief: (§4)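 Viability measured as metabolically active cells via CellTiter-Glo luminescence following 48 hours of compound exposure, 11-point dilutions in confirmatory testing. 500-1,000 cells/well plated 5 hours before dosing; controls were DMSO and 2.3 µM bortezomib.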

[17] = qHTS of pediatric cancer cell lines to identify multiple opportunities for drug repurposing: Confirmatory screen for NB-EBc1 cells (AID 1347115); note: nearly all actives have a fitted effect of over 45% in size; note: potency is the fitted concentration of half-maximal effect
Method in brief: as §3

[18] = qHTS of pediatric cancer cell lines to identify multiple opportunities for drug repurposing: Confirmatory screen for BT-12 cells (AID 1347112); note: potency is the fitted concentration of half-maximal effect; nearly all actives have a fitted effect of over 55% in size
Method in brief: as §3

[19] = qHTS of pediatric cancer cell lines to identify multiple opportunities for drug repurposing: Confirmatory screen for SJ-GBM2 cells (AID 1347116); note: potency is the fitted concentration of half-maximal effect; nearly all actives have a fitted effect of over 60% in size
Method in brief: as §4

c1ccc2sc(SN3CCOCC3)nc2c1
inactive: Potency [1] | Potency [2] | Potency [3] | Potency [4] | Potency [5] | Potency [6] | Potency [7] | Potency [8] | Potency [9] | Potency [10] | Potency [11] | Potency [12]

Nc1ccc(O)c(C(=O)O)c1
inactive: Potency [1] | Potency [2] | Potency [3] | Potency [4] | Potency [5] | Potency [6] | Potency [7] | Potency [9] | Potency [10] | Potency [11] | Potency [12]

COc1cc2c3cc1Oc1cc(ccc1O)C[C@@H]1c4c(cc(OC)c(O)c4Oc4ccc(cc4)C[C@@H]3N(C)CC2)CC[N+]1(C)C
inactive: Potency [1] | Potency [3] | Potency [4] | Potency [5] | Potency [6] | Potency [7] | Potency [8] | Potency [9] | Potency [10] | Potency [11] | Potency [12]

Cc1ccc(O)c(-n2nc3ccccc3n2)c1
inactive: Potency [1] | Potency [2] | Potency [3] | Potency [4] | Potency [5] | Potency [6] | Potency [7] | Potency [8] | Potency [9] | Potency [10] | Potency [11]

CCOC(=O)c1ccccc1O
inactive: Potency [1] | Potency [2] | Potency [3] | Potency [4] | Potency [5] | Potency [6] | Potency [7] | Potency [8] | Potency [9] | Potency [10] | Potency [11] | Potency [16] | Potency [17]
active: Potency [13] 14.7 µM | Potency [14] 3.29 µM | Potency [15] 1.65 µM

O=C(CCN1CCN(CCO)CC1)N1c2ccccc2Sc2ccc(C(F)(F)F)cc21
inactive: Potency [1] | Potency [2] | Potency [3] | Potency [4] | Potency [5] | Potency [6] | Potency [7] | Potency [9] | Potency [10] | Potency [11]

O=C(O)Cc1ccc(-c2ccccc2)cc1
inactive: Potency [1] | Potency [3] | Potency [4] | Potency [5] | Potency [6] | Potency [7] | Potency [8] | Potency [9] | Potency [10] | Potency [11]

CC(C)OC(=O)c1cc(C(=O)OC(C)C)cc([N+](=O)[O-])c1
inactive: Potency [1] | Potency [2] | Potency [3] | Potency [4] | Potency [6] | Potency [7] | Potency [8] | Potency [9] | Potency [10] | Potency [11]

O=C(O)Cc1cccc(-c2cc(CCCCCCc3ccc(O[C@H]4O[C@H](CO)[C@@H](O)[C@H](O)[C@@H]4O)c(-c4cccc(CC(=O)O)c4)c3)ccc2O[C@H]2O[C@H](CO)[C@@H](O)[C@H](O)[C@@H]2O)c1
inactive: activity change, negative = cytotoxic [1] 9.71% [at 0.597 µM] | activity change, negative = cytotoxic [2] -3.64% [at 0.741 µM] | activity change, negative = cytotoxic [3] 1.92% [at 0.597 µM] | activity change, negative = cytotoxic [4] 9.16% [at 0.597 µM] | activity change, negative = cytotoxic [5] 15.7% [at 0.745 µM] | activity change, negative = cytotoxic [6] 18.6% [at 0.597 µM] | activity change, negative = cytotoxic [7] 10.4% [at 0.73 µM] | activity change, negative = cytotoxic [8] 16.2% [at 0.597 µM] | activity change, negative = cytotoxic [9] -10.3% [at 0.597 µM] | activity change, negative = cytotoxic [10] 2.02% [at 0.597 µM] | activity change, negative = cytotoxic [11] 18.7% [at 0.597 µM]

C/C(=N\O)c1ccc(OCC(=O)N2CCCCC2)cc1
inactive: Potency [1] | Potency [2] | Potency [3] | Potency [4] | Potency [5] | Potency [6] | Potency [7] | Potency [9] | Potency [10] | Potency [11] | Potency [12]

COc1cccc2c1C(=O)c1c(O)c3c(c(O)c1C2=O)C[C@@](O)(C(=O)CO)C[C@@H]3O[C@H]1C[C@H](N)[C@H](O[C@@H]2CCCCO2)[C@H](C)O1
active: Potency [1] 2.66 µM | Potency [2] 0.097 µM | Potency [3] 0.596 µM | Potency [4] 0.266 µM | Potency [5] 1.55 µM | Potency [6] 15 µM | Potency [7] 0.777 µM | Potency [8] 8.41 µM | Potency [9] 0.841 µM | Potency [12] 8.41 µM | Potency [14] 3.29 µM | Potency [15] 1.65 µM | Potency [18] 13.1 µM | Potency [16] 11.7 µM | Potency [17] 3.29 µM | Potency [19] 14.7 µM

O=C(OCc1ccccc1)c1ccccc1
inactive: Potency [1] | Potency [2] | Potency [3] | Potency [4] | Potency [5] | Potency [6] | Potency [7] | Potency [9] | Potency [10] | Potency [11]

CC(C(=O)O)c1ccc(C(=O)c2ccccc2)s1 (centres undefined)
inactive: Potency [1] | Potency [2] | Potency [3] | Potency [4] | Potency [5] | Potency [6] | Potency [7] | Potency [8] | Potency [10] | Potency [11]

CO[C@@]1(NC(=O)Cc2cccs2)C(=O)N2C(C(=O)O)=C(COC(N)=O)CS[C@@H]21
inactive: Potency [1] | Potency [2] | Potency [3] | Potency [4] | Potency [5] | Potency [6] | Potency [7] | Potency [9] | Potency [10] | Potency [11]

CCCCCCCCCCCC(=O)[O][Sn]([CH2]CCC)([CH2]CCC)[O]C(=O)CCCCCCCCCCC
inactive: Potency [1] | Potency [3] | Potency [4] | Potency [5] | Potency [6] | Potency [7] | Potency [8] | Potency [9] | Potency [10] | Potency [11]

CCCCCCCCCCCCCCCCCC(=O)O
inactive: Potency [1] | Potency [3] | Potency [4] | Potency [5] | Potency [6] | Potency [7] | Potency [8] | Potency [9] | Potency [10] | Potency [11]

O=C(O)Cc1ccc2c(c1)C(=O)c1ccccc1CO2
inactive: Potency [1] | Potency [3] | Potency [4] | Potency [5] | Potency [6] | Potency [7] | Potency [8] | Potency [9] | Potency [10] | Potency [11]

CC(=O)c1ccc(OCC(=O)N2CCCCC2)cc1
inactive: Potency [1] | Potency [3] | Potency [4] | Potency [5] | Potency [6] | Potency [7] | Potency [8] | Potency [9] | Potency [10] | Potency [11]
